Our source for the Potency and activity (max response) values is PubChem BioAssay (NCATS).

Records with an inconclusive call do not appear. Values without a mark were called inactive. Calls of active or inactive are those of the source. The call rests on the fitted dose curve; in most records, active means well fitted curve in the direction sought with a large enough effect; inconclusive means small, poorly fitted or top-dose-only effect, or another doubt; inactive means no such curve, though single readings can be large; an effect the other way counts as inactive or inconclusive.

Assay [1] can be described thus: Viability qHTS for spleen associated tyrosine kinase inhibitor (SYKi) drug resistant MV4-11 cells (AID 1963824). Further: potency means the concentration at half of the fitted maximal effect; nearly all actives have a fitted effect of over 35% in size. As to conditions: SYKi-resistant MV4-11 viability, CellTiter-Glo, 72 h; series mostly up to 45 µM. Summed up:
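SYK-inhibitor-resistant MV4-11 AML cells were seeded at 500 per well onto compound and cultured 72 hours (37 °C, 5% CO2). CellTiter-Glo was then added, and after 10 min at room temperature, luminescence gave viability.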
(qHTS replaces the single test concentration by a dilution series.)

A short description of assay [2]: Cellular viability qHTS for adrenocortical cancer (ACC) cell line SW-13 (AID 1963989). Further: nearly all actives have a fitted effect of over 65% in size. Further: potency means the concentration at half of the fitted maximal effect.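 On activity (max response): cells grown in serum-free medium with ITS supplement; on the % scale 0 is the no-effect control and ±100 the full control effect.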 As to conditions: SW-13 ACC cells viability, CellTiter-Glo, 48 h; activity (max response): hits give low values. The essentials: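 SW-13 cells in ITS-supplemented serum-free DMEM were plated overnight, then exposed for 48 h at 37C to compound titrations (up to 46 uM final). Viability was read by CellTiter-Glo luminescence; four-parameter logistic fits gave IC50 and efficacy.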

Assay [3] is described as follows: Cellular viability qHTS for adrenocortical cancer (ACC) cell line NCI-H295R (AID 1963990). Further: nearly all actives have a fitted effect of over 60% in size. Further: potency means the concentration at half of the fitted maximal effect. As to conditions: CellTiter-Glo ATP luminescence, 48 h; series mostly up to 46.1 µM. Summed up:
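Luminescent ATP read-out (CellTiter-Glo, 20 min RT) after 48 h drug exposure of NCI-H295R cells; a titration up to 46 uM final. Data normalized to doxorubicin (100% inhibition) and DMSO (0%); 4-parameter fit gives IC50, max response.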

A short description of assay [4]: Quantitative highthroughput screen to assess conditional lethalithy of NOMO1 cells grown in RPMI1640 with untreated serum (RPMI+s) (AID 1963876). Further: nearly all actives have a fitted effect of over 35% in size. Further: potency means the concentration at half of the fitted maximal effect.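 On Viability: 100% = DMSO wells and 0% = empty wells without cells.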 As to conditions: NOMO1 AML cells in RPMI+serum, CellTiter-Glo viability, 48 h; series mostly up to 45.8 µM. The essentials:
(§1)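 Each medium arm—HPLM with 10% dialyzed FBS, or RPMI1640 with 5 mM glucose and 10% untreated or dialyzed FBS—was screened against an 11-point, 3-fold compound titration for 48 h at 37 °C, with CellTiter-Glo luminescence as endpoint.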
For orientation: In ATP-based viability assays light output follows the ATP content of the culture.

A short description of assay [5]: Quantitative highthroughput screen to assess conditional lethalithy of NOMO1 cells grown in Human Plasma-Like Medium with dialyzed fetal bovine serum (HPLM+ds) (AID 1963878). Further: nearly all actives have a fitted effect of over 35% in size. Further: potency means the concentration at half of the fitted maximal effect.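 On Viability: 100% = DMSO wells and 0% = empty wells on each plate.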 As to conditions: NOMO1 AML cells in HPLM+ds, CellTiter-Glo viability, 48 h; series mostly up to 45.8 µM. Summed up:
as §1

Assay [6] is described as follows: Quantitative highthroughput screen to assess conditional lethalithy of P12 Ichikawa cells grown in RPMI1640 with dialyzed fetal bovine serum (RPMI+ds) (AID 1963880).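 Further: 100% = DMSO wells and 0% = empty wells on each plate; nearly all actives have a fitted effect of over 35% in size.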 As to conditions: ATP luminescence, 48 h; Potency: P12-Ichikawa viability; series mostly up to 45.8 µM. Summed up:
as §1

The nature of assay [7]: Quantitative highthroughput screen to assess conditional lethalithy of SEM cells grown in Human Plasma-Like Medium with dialyzed fetal bovine serum (HPLM+ds) (AID 1963882). Further: nearly all actives have a fitted effect of over 35% in size. As to conditions: SEM B-ALL cells in HPLM+ds, CellTiter-Glo viability, 48 h; series mostly up to 45.8 µM. The essentials: as §1
Assay [8] in a line: Quantitative highthroughput screen to assess conditional lethalithy of SEM cells grown in RPMI1640 with dialyzed fetal bovine serum (RPMI+ds) (AID 1963884). Further: nearly all actives have a fitted effect of over 35% in size. Further: potency means the concentration at half of the fitted maximal effect.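 On Viability: 100% = DMSO control wells and 0% = empty wells without cells.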 As to conditions: SEM B-ALL cells, RPMI+dialyzed FBS, CellTiter-Glo viability, 48 h; series mostly up to 45.8 µM. Summed up:
as §1

Assay [9] in a line: Quantitative highthroughput screen to assess conditional lethalithy of P12 Ichikawa cells grown in Human Plasma-Like Medium with dialyzed fetal bovine serum (HPLM+ds) (AID 1963879). Further: nearly all actives have a fitted effect of over 35% in size. Further: potency means the concentration at half of the fitted maximal effect. As to conditions: ATP luminescence, 48 h; Potency: viability; series mostly up to 45.8 µM. The essentials: as §1
The nature of assay [10]: Quantitative highthroughput screen to assess conditional lethalithy of P12 Ichikawa cells grown in RPMI1640 with untreated serum (RPMI+s) (AID 1963881). Further: nearly all actives have a fitted effect of over 35% in size. Further: potency means the concentration at half of the fitted maximal effect.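 On Viability: 100% = DMSO wells and 0% = empty wells without cells.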 As to conditions: ATP luminescence, 48 h; Potency: viability; series mostly up to 45.8 µM. The essentials:
as §1

The nature of assay [11]: Quantitative highthroughput screen to assess conditional lethalithy of NOMO1 cells grown in RPMI1640 with dialyzed fetal bovine serum (RPMI+ds) (AID 1963877).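 Further: 100% = DMSO control wells and 0% = empty wells; nearly all actives have a fitted effect of over 30% in size.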 As to conditions: NOMO1 in RPMI+dialyzed FBS viability, ATP luminescence, 48 h; series mostly up to 45.8 µM. The essentials:
as §1

Take `CC[n+]1c(-c2ccccc2)c2cc(N)ccc2c2ccc(N)cc21`: the Potency is 4.22 µM (active) in [1], 5.17 µM (active) in assay [2] and 14.6 µM (active) in assay [3].

As to `COc1cccc2c1[C@]13CCN(CC4CC4)[C@H](C2)[C@]1(OC)CCC(=O)C3`, the Potency entry in assay [4], in assay [5], in assay [6] and in [7] was “inactive” in each case.

In the case of `C=CCOC(Cn1ccnc1)c1ccc(Cl)cc1Cl` (stereo not drawn), in assay [1], the Potency is 9.44 µM (active). Besides, the Potency result in [3] is “inactive”.

On to `C#C[C@]1(O)C=C[C@@H]2[C@@H]3CCC4=CC(=O)CC[C@@H]4[C@H]3CC[C@@]21CC`, for which the Potency entry in assay [4], in [5] and in [8] was “inactive” throughout.

With `COC1(CS(=O)c2ccccc2)CCN(CCc2c[nH]c3ccc(F)cc23)CC1` (stereo not drawn), the Potency entry in assay [4], in [9], in [6], in assay [7], in [8] and in [3] was “inactive” each time. Moreover, the Potency in assay [5] was 26.4 µM (active). In addition, the activity (max response) in assay [2] was -19.4%.

Take `Cc1ccccc1-n1c(Cn2ncc3c(N)ncnc32)nc2cccc(C)c2c1=O`: the Potency in assay [4] is 0.372 µM (active); in [9], 2.96 µM (active); in assay [10], 2.64 µM (active). In addition, the Potency entry in assay [8] was “inactive”.

For `CO[C@H]1CCC(O[C@H]2C[C@H]([C@]3(C)CC[C@]4(C[C@H](O)[C@@H](C)[C@@H]([C@@H](C)C=C(C)C(=O)[C@H](C)C[C@H](C)C(=O)O)O4)O3)O[C@]3(O[C@@H]([C@H]4O[C@@](O)(CO)[C@H](C)C[C@H]4C)C[C@H]3C)[C@H]2C)O[C@H]1C` (stereo partly drawn), the Potency in [4] is 18.7 µM (active); in [9], 3.72 µM (active); in assay [8], 1.32 µM (active).

For `CC(=Cc1csc(C)n1)[C@@H]1C[C@H]2O[C@]2(C)CCC[C@H](C)[C@@H](O)[C@@H](C)C(=O)C(C)(C)[C@@H](O)CC(=O)O1`, the Potency result in assay [4], in [11], in assay [5], in [10], in assay [7] and in assay [8] was “inactive” throughout.
